Inconclusive results are not listed. Values without a mark were called inactive. Activity calls are given as the source filed them. Calls come from the whole dose curve; as a rule, active = well fitted inhibition curve with a large enough effect; inconclusive = small, poorly fitted or top-dose-only effect; inactive = no such curve, though single readings can be large or run the other way.
Assay: BET inhibitor-based combinations targeting novel dependencies in MECOM-rearranged (r) AML: OCI-AML3 cell line (AID 2202232); note: nearly all actives have a fitted effect of over 35% in size
Conditions: CellTiter-Glo luminescence, 48 h; Potency: OCI-AML3 viability; series mostly up to 46 µM; viability (% of control): at the top concentration
Source text: Ecotropic viral insertion site 1 (EVI1) is located on chromosome 3q26.2 as part of the MECOM (MDS and EVI1 complex) locus. Under normal hematopoiesis, EVI1 is a regulator of hematopoietic stem cell maintenance and self-renewal and EVI1 levels decrease as the cells differentiate. In approximately 5-10% of de novo acute myeloid leukemia (AML) EVI1 is aberrantly expressed, including Chromosomal inv(3)(q21;q26.2) or t(3;3)(q21;q26.2) alterations (MECOM-r) that account for about 50% of AML with EVI1 overexpression 31. AMLs with high levels of EVI1 have a poor prognosis and an overall survival time averaging between 10-14 months. EVI1 overexpression confers resistance in leukemia cells, highlighting the need to develop new targeted therapies for EVI1 overexpressing AMLs.
Here, we performed an unbiased chemical drug screening by evaluating the single agent activity of a collection of 2,480 oncology-focused, approved and investigational drugs (NCATS Mechanism Interrogation Plates, MIPE v5.0) against a panel of seven AML cell lines. These included four MECOM-r cell-lines (AML-191, AML-194, UCSD-AML1 and HNT-34) and three non-MECOM-r AMLs (MV4-11, OCI-AML3 and SET-2). Exploiting the mechanistic redundancy built in the library, we identified target-level sensitivities in MECOM-r AML cells and relative activity as compared to other AML subtypes.
A collection of 2480 mechanistically annotated dugs (MIPE v5.0) was used to screen four 3q26.2 rearranged AML cell lines and three non-3q26.2 rearranged AML cell lines. This library purposely exploits redundancy by including multiple inhibitors of key onco-targets, while simultaneously encompassing mechanistic diversity, targeting more than 800 distinct mechanisms of action. Briefly, cells were seeded in 5 uL of growth media using a Multidrop Combi dispenser into 1536 well white polystyrene tissue culture treated plates (Corning) at a density of 500cells/well. For each cell-line, for each of the 2480 drugs in MIPE v5.0 library, an 11-point dose curve was generated via a 1536 pin-tool. Plates were incubated for 48 hr at standard incubator conditions, covered by a stainless steel gasketed lid to prevent evaporation. Cell viability was determined by luminescence based, Cell Titer Glo assay (Promega). In detail, 3 uL of Cell Titer Glo were added to each well and plates were incubated at room temperature for 15 min with a stainless-steel lid in place. Luminescence readings were taken using a Viewlux (PerkinElmer) with a 2 s exposure time per plate. Compound dose-response curves were normalized to DMSO and empty well controls on each plate. Quantitative drug activity data from dose-response curves was determined utilizing area Under the Curve (AUC) and Z-transformed AUC (Z-AUC, a mean-centering transformation applied to each individual cell-line screened).
With `COC1(CS(=O)c2ccccc2)CCN(CCc2c[nH]c3ccc(F)cc23)CC1` (stereo not given) the Potency was 14.8 µM (active).
For `O=C(O)c1nn(Cc2ccc(Cl)cc2Cl)c2ccccc12`, the “viability (% of control)” value was 100%.
For `N[C@@H]1C[C@H]1c1ccccc1`, the “viability (% of control)” value was 93.7%.
In the case of `Cc1ncc(OC[C@@]2(c3cccc(F)c3)C[C@H]2C(=O)Nc2ccc(F)cn2)c(C)n1`, the “viability (% of control)” value is reported as 86.7%.
In the case of `CCCCCCC(C)(C)c1cc(O)c2c(c1)OC(C)(C)C1CC=C(CO)C[C@H]21` (stereo not given in full), the Potency is reported as 26.3 µM (active).
In the case of `CC(C)[C@]12O[C@H]1[C@@H]1O[C@]13[C@]1(O[C@H]1C[C@H]1C4=C(CC[C@@]13C)C(=O)OC4)[C@@H]2O`, the Potency is reported as 0.0295 µM (active).
With `Cc1[nH]nc2ccc(-c3cncc(OC[C@@H](N)Cc4c[nH]c5ccccc45)c3)cc12` the Potency was 0.934 µM (active).
In the case of `C[C@]12CCC(=O)C(O)=C1CC[C@@H]1[C@@H]2CC[C@]2(C)C(=O)CC[C@@H]12`, the “viability (% of control)” value is reported as 92.4% [at 92.2 µM].
In the case of `COc1ccc(C(=O)c2c(C)n(CCN3CCOCC3)c3cc(I)ccc23)cc1`, the Potency is reported as 9.34 µM (active).
With `CC1(C)CC(O)CC(C)(C)N1O` the “viability (% of control)” value was 107%.
For `CC(=O)N1N=C(c2ccc(N)cc2)c2cc3c(cc2C[C@H]1C)OCO3`, the “viability (% of control)” value was 78.4%.
With `C[C@@H]1CC[C@@]2(OC1)O[C@H]1C[C@H]3[C@@H]4CC=C5C[C@@H](O[C@@H]6O[C@H](CO)[C@@H](O[C@@H]7O[C@@H](C)[C@H](O)[C@@H](O)[C@H]7O)[C@H](O)[C@H]6O[C@@H]6O[C@@H](C)[C@H](O)[C@@H](O)[C@H]6O)CC[C@]5(C)[C@H]4CC[C@]3(C)[C@H]1[C@@H]2C` the Potency was 7.42 µM (active).
In the case of `Cc1ccccc1-n1c(Cn2cnc3c(N)ncnc32)nc2cccc(C)c2c1=O`, the Potency is reported as 2.95 µM (active).
In the case of `O=C(NCCCNc1nc(Nc2ccc(N3CCOCC3)cc2)ncc1C1CC1)C1CCC1`, the Potency is reported as 14.8 µM (active).
With `C[C@]12Cc3cn[nH]c3C[C@@H]1CC[C@@H]1[C@@H]2CC[C@@]2(C)[C@H]1CC[C@]2(C)O` the “viability (% of control)” value was 57.1%.
For `O=C(O)CNC(=O)c1c(O)c2ccccc2n(Cc2ccccc2)c1=O`, the “viability (% of control)” value was 112%.
In the case of `COC12C(COC(N)=O)C3=C(C(=O)C(C)=C(N)C3=O)N1CC1C2N1C` (stereo not given), the “viability (% of control)” value is reported as 112%.
For `CN(C)c1cc2c(cc1Sc1nc3c(N)nccc3n1CCNCC(C)(C)C)OCO2`, the Potency was 1.18 µM (active).
In the case of `C[C@@H](C1CC[C@@]2(O)C3=CC(=O)[C@@H]4C[C@@H](O)[C@@H](O)C[C@]4(C)[C@H]3CC[C@]12C)[C@H](O)CCC(C)(C)O` (stereo not given in full), the “viability (% of control)” value is reported as 99.7%.
For `O=C(N[C@@H](COc1ccc2[nH]c(=O)[nH]c2c1)c1ccccc1)c1cccn(Cc2ccc(F)c(F)c2)c1=O`, the Potency was 10.5 µM (active).
In the case of `CC[C@@H](C(N)=O)N1CCCC1=O`, the “viability (% of control)” value is reported as 107%.
With `O=c1[nH]c2ccccc2n1CCCN1CCC(n2c(=O)[nH]c3cc(Cl)ccc32)CC1` the “viability (% of control)” value was 103%.
In the case of `COC(=O)[C@@]12OC[C@]34[C@H]([C@@H](O)[C@@H]1O)[C@@]1(C)CC(=O)C(O)=C(C)[C@@H]1C[C@H]3OC(=O)[C@H](OC(=O)/C=C(\C)C(C)C)[C@@H]24`, the Potency is reported as 0.0074 µM (active).
In the case of `CN1C(=O)COc2c(C(=O)NC3CN4CCC3CC4)cc(Cl)cc21` (stereo not given), the “viability (% of control)” value is reported as 104%.
In the case of `CCCC[N+]1(C)[C@H]2CC(OC(=O)[C@H](CO)c3ccccc3)C[C@H]1[C@H]1O[C@H]12` (stereo not given in full), the “viability (% of control)” value is reported as 113%.
For `COCC1(CO)C(=O)C2CCN1CC2` (stereo not given), the Potency was 4.68 µM (active).
In the case of `COc1cc(C)[nH]c(=O)c1CNC(=O)c1c(C)n([C@H](C)C2CCN(CC(F)(F)F)CC2)c2ccccc12`, the Potency is reported as 14.8 µM (active).
In the case of `Cc1ccccc1-n1c(Cn2ncc3c(N)ncnc32)nc2cccc(C)c2c1=O`, the “viability (% of control)” value is reported as 83.7%.
In the case of `COc1ccc(C(=O)c2c(C)n(CCN3CCOCC3)c3ccccc23)cc1`, the Potency is reported as 3.72 µM (active).
In the case of `CN1CCN(c2ccc([N+](=O)[O-])c3no[n+]([O-])c23)CC1`, the Potency is reported as 9.34 µM (active).
For `Cc1sc2c(c1C)C(c1ccc(Cl)cc1)=NC(CC(=O)Nc1ccc(O)cc1)c1nnc(C)n1-2` (stereo not given), the Potency was 0.263 µM (active).
In the case of `COC[C@@H](NC(C)=O)C(=O)NCc1ccccc1`, the “viability (% of control)” value is reported as 121%.
For `N#CC(O[C@@H]1O[C@H](CO[C@@H]2O[C@H](CO)[C@@H](O)[C@H](O)[C@H]2O)[C@@H](O)[C@H](O)[C@H]1O)c1ccccc1` (stereo not given in full), the “viability (% of control)” value was 87.4%.
For `C[C@@H]1O[C@@H](O[C@@H]2C=C3CC[C@@H]4[C@H](CC[C@]5(C)[C@@H](c6ccc(=O)oc6)CC[C@]45O)[C@@]3(C)CC2)[C@H](O)[C@H](O)[C@H]1O`, the Potency was 0.0148 µM (active).
For `O=C1C=CC[C@@H]2[C@H]3CCCN4CCC[C@@H](CN12)[C@@H]34`, the “viability (% of control)” value was 108%.
With `Cc1cccc(C)c1NC(=O)CN1CCCC1=O` the “viability (% of control)” value was 116%.
With `COc1cc(C)[nH]c(=O)c1CNC(=O)c1c(C)n([C@H](C)C2CCOCC2)c2ccccc12` the “viability (% of control)” value was 103%.
For `Cc1c(N)nc([C@H](CC(N)=O)NC[C@@H](N)C(N)=O)nc1C(=O)N[C@H](C(=O)N[C@@H](C)[C@H](O)[C@@H](C)C(=O)N[C@@H](C(=O)NCCc1nc(-c2nc(C(=O)NCCC[S+](C)C)cs2)cs1)[C@@H](C)O)C(O[C@H]1O[C@H](CO)[C@H](O)[C@@H](O)[C@H]1O[C@H]1O[C@H](CO)[C@@H](O)[C@H](OC(N)=O)[C@@H]1O)c1cnc[nH]1` (stereo not given in full), the “viability (% of control)” value was 97.2% [at 15.6 µM].
In the case of `C=C(C)[C@@H]1CCC(C)=C[C@H]1c1c(O)cc(CCCCC)cc1O`, the Potency is reported as 20.9 µM (active).
With `C[C@](O)(COc1ccc(C#N)cc1)C(=O)Nc1ccc(C#N)c(C(F)(F)F)c1` the “viability (% of control)” value was 86.7%.

From PubChem BioAssay (NCATS)
Potency is the fitted concentration of half-maximal effect.
